TDP1 cell noCPT: qHTS for Inhibitors of human tyrosyl-DNA phosphodiesterase 1 (TDP1): qHTS in cells in absence of CPT; Potency, µM (series often up to 46.2 µM), inactives show top-dose activity change, negative = growth inhibition, most hits filed as inhibitors; 420,000 compounds, 15% hits; DT40 Tdp1-/- hTDP1 cells, no CPT, ATP luminescence, 48 h; note: potency is the fitted concentration of half-maximal effect; nearly all actives have a fitted effect of over 55% in size
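Cells were dispensed at 400 per well, compounds added by pin tool, plates incubated ≥48 hr at 37 °C, then CellTiter-Glo added for 30 min at room temperature before luminescence reading. Line: DT40 Tdp1-/- complemented with hTDP1; camptothecin omitted.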
12-LOX inh: Primary qHTS assay for inhibitors of human arachidonate 12S-lipoxygenase (ALOX12): Round 2; Potency, µM (highest dose often 108 µM), for inactives: at the highest dose activity change, negative = inhibition, usual class: inhibitors; Polyunsaturated fatty acid lipoxygenase ALOX12 (Homo sapiens), P18054; AID 1671190, 2021; 580,000 compounds, 1.1% hits; purified 12hLO, xylenol orange hydroperoxide absorbance; note: potency is the fitted concentration of half-maximal effect
Target sequence (P18054 whole entry, looked up): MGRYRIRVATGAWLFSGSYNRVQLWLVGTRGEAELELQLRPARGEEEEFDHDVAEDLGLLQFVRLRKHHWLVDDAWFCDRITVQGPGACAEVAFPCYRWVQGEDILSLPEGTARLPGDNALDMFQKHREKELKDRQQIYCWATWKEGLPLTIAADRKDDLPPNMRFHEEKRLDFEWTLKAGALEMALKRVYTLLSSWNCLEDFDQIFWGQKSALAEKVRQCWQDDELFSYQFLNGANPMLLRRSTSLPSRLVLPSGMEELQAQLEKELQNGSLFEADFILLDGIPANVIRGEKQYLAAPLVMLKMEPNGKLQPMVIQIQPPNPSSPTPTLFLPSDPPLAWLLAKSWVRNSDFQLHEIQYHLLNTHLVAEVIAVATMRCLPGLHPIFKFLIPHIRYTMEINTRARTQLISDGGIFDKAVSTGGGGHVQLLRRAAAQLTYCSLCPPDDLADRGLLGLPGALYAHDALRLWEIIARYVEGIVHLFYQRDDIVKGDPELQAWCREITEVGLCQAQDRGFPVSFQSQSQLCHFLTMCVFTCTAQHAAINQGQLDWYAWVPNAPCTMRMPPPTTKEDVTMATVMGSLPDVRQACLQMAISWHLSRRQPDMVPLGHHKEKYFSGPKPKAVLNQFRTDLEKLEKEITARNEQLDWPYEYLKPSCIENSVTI
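Hydroperoxide product was detected by ferrous iron/xylenol orange as the 573 to 405 nm absorbance ratio. Arachidonic acid at 40 uM (final) was turned over for 30 min at room temperature by 150 nM human 12hLO, pH 7.0 Hepes buffer, after 15 min compound preincubation.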
IL-1B inflam inh: qHTS for Inhibitors of Inflammasome Signaling: IL-1-beta AlphaLISA Primary Screen. THP-1 LPS/ATP IL-1B secretion, AlphaLISA, 16 h; active compounds read low. activity change, % at 57.5 µM. 360,000 compounds, 4.7% hits. AID 743279, 2014; in the data active = activity change below about -50%; inconclusive = mostly about -30% to -49%
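Secreted IL-1B measured by AlphaLISA bead assay after 16 h compound exposure of THP-1 cells; compounds (final up to 57.5 uM) added 1 h before LPS (250 ng/mL) and ATP (1.25 mM) stimulation; lower signal means less secretion.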
DT40 TDP1 CPT: qHTS for Inhibitors of human tyrosyl-DNA phosphodiesterase 1 (TDP1): qHTS in cells in presence of CPT; chicken DT40 Tdp1-/-;hTDP1 cells + 20 nM CPT, ATP luminescence, 48 h; Potency, µM (titrated, usually from 46.2 µM), inactives show at the highest dose activity change, negative = growth inhibition, actives largely listed as inhibitors; 420,000 compounds, 12% hits; AID 686979, 2013; note: potency is the fitted concentration of half-maximal effect; nearly all actives have a fitted effect of over 55% in size
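Chicken DT40 Tdp1-/- cells stably complemented with human TDP1 were seeded at 400 cells/well in medium containing 20 nM camptothecin, exposed to pin-transferred compounds, and grown at 37 °C for at least 48 hr. Viability was read as ATP luminescence.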
HT1080NT lethal: qHTS for induction of synthetic lethality in tumor cells producing 2HG: qHTS for the HT-1080-NT fibrosarcoma cell line | 360,000 compounds, 1.6% hits | HT-1080-NT fibrosarcoma viability, CellTiter-Glo ATP luminescence, 48 h | Potency, µM (titrated, usually from 46.1 µM), inactives show at the top dose activity, negative = less viability, usual class: cytotoxic | AID 686970, 2013;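 note: NT is the 2HG producing partner of a matched IDH1 knockdown line; potency is the fitted concentration of half-maximal effect; 0% = DMSO-treated cells and -100% = media-only wells without cells; nearly all actives have a fitted effect of over 55% in size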
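Compounds were tested in concentration-response format on HT-1080-NT cells for 48 hours at 37 degrees C. Cell viability came from CellTiter-Glo luminescence; curves were classified by r2, response magnitude and activity.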
HT1080 IDH1KD tx: qHTS for induction of synthetic lethality in tumor cells producing 2HG: qHTS for the HT-1080-IDH1KD cell line; HT-1080 IDH1 knockdown viability, ATP luminescence, 48 h; Potency, µM (series often up to 46.1 µM), for the others: at the top dose activity, negative = toxicity, usual class: cytotoxic; 360,000 compounds, 2% hits; AID 686971, 2013;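 note: potency is the fitted concentration of half-maximal effect; 0% = DMSO wells and -100% = cell-free medium wells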
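Assay cells: HT-1080 with IDH1 knockdown, 750 per well, RPMI/5% FBS. Exposure: 48 h at 37 °C following 2 h pre-incubation. Read: CellTiter-Glo luminescence; fitted concentration-response, curve class assigned.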
* = called active by the depositor; ? = inconclusive; / = no result shown. The full list was thinned out, with hits kept by preference. Unless noted, calls come from the whole dose curve; as a rule, active = well fitted curve in the direction sought with a large enough effect; inconclusive = small, poorly fitted or top-dose-only effect, or another doubt; inactive = no such curve, though single readings can be large; an effect the other way counts as inactive or inconclusive. Unless noted, % is set by controls: 0 for no effect and ±100 for the full control effect.

SMILES	TDP1 cell noCPT	12-LOX inh	IL-1B inflam inh	DT40 TDP1 CPT	HT1080NT lethal	HT1080 IDH1KD tx
CN(C)CCCN(Cc1ccccc1)C(=S)Nc1cccc(C(F)(F)F)c1	?	?	16.5	14.6µM*	-5.1%	-13.2%
COc1ccc(Cl)cc1NC(=O)c1c(NCc2ccc(C)o2)sc2c1CCCCC2	14.6µM*	?	/	9.2µM*	/	/
CCCCN1CC(c2nc3ccccc3n2CCCCOc2ccccc2C)CC1=O (stereo unspecified)	5.8µM*	-24.0%	/	7.31µM*	/	/
O=C(C1CCCCC1)N1CC(F)(F)C[C@H]1c1nnc(C2CC2)o1	/	58.2%	/	/	/	/
CCOC(=O)c1cnc(N2CCN(c3ccccc3)CC2)c2ccccc12	/	-3.0%	/	/	/	/
CCN(CC)CCNCc1cc(Br)ccc1OCC(=O)NCc1ccccc1	1.4%	28.2µM*	-12.3	-1.7%	-16.4%	-10.4%
COC(=O)[C@@]1(Cc2ccc(F)cc2)[C@H]2c3cc(C(=O)N4CCCC4)n(Cc4ccc(C)c(F)c4F)c3C[C@H]2CN1C(=O)c1ccccc1	23.1µM*	-23.0%	0.0	?	?	?
O=c1c2ccccc2nnn1CSc1ccccc1F	?	-7.8%	6.6	?	8.4%	14.3%
CCOc1ccc(N2CC(C(=O)Nc3cccc(S(=O)(=O)N4CCCCC4)c3)CC2=O)cc1 (stereo unspecified)	?	-5.4%	-2.4	-22.4%	-18.9%	-8.9%
COc1ccc(C2CC(c3cccc(F)c3)=NN2c2ccc(S(N)(=O)=O)cc2)cc1 (stereo unspecified)	?	31.6µM*	-18.6	?	-11.1%	-14.8%
O=C1NCCCCCN(C(=O)CC2CCCC2)[C@@H]2C[C@@H](C(=O)N3CCc4ccccc4C3)C[C@H]12	/	6.5%	/	/	/	/
O=C(O)CNCc1ccc(-c2ccccc2)cc1	/	-23.7%	/	/	/	/
COc1cccc(N2CCN(c3ncnc4onc(-c5ccc(Cl)cc5)c34)CC2)c1	16.4µM*	-13.2%	/	?	/	/
COc1ccc(C2CC(c3cccc(Br)c3)=NN2c2ccc(S(N)(=O)=O)cc2)cc1 (stereo unspecified)	?	?	0.0	25.9µM*	?	?
CN(CC(=O)Nc1ccc(S(=O)(=O)N2CCCC2)cc1)CC(=O)Nc1ccc(F)c(F)c1F	?	3.3%	3.4	-0.4%	-23.1%	-22.4%
CCOn1c(=O)c(-c2cccs2)[n+]([O-])c2ccccc21	-9.0%	21.4%	?	-10.5%	-1.0%	0.0%
O=C(NCc1ccccc1Cl)c1csc([C@H]2C[C@H](O)[C@@H](CO)O2)n1	-2.2%	11.8%	-3.7	4.7%	13.2%	0.0%
COc1cc(OC)cc(C(=O)N2CCCC(c3noc(COc4ccccc4)n3)C2)c1 (stereo unspecified)	/	-12.9%	/	/	/	/
CNc1oc(-c2ccccc2)nc1S(=O)(=O)c1ccc(C)cc1	-27.9%	?	-1.9	-26.4%	-1.6%	-2.3%
CC1(C(=O)Nc2cnc3ccccc3c2)CCN1C(=O)CCc1ccccc1 (stereo unspecified)	18.4µM*	1.2%	-15.9	18.4µM*	5.9%	-1.7%
COC(=O)c1ccc(OC(=O)c2ccc3c(c2)NC(=O)CS3)c(OC)c1	/	0.0%	/	/	/	/
CCCCc1ccc(NC(=O)c2nccnc2N)cc1	/	70.6%	/	/	/	/
C/C(=N\O)c1ccn(S(=O)(=O)c2ccc(Cl)cc2)c1	25.9µM*	47.3%	0.0	?	-1.9%	1.1%
O=C(NC1CC1)c1cccc(NC(=O)c2cn(-c3ccccc3)nc2-c2cccnc2)c1	/	-8.1%	/	/	/	/
COc1ccc(CSc2nc3ccncc3n2CC(=O)Nc2cc(C)cc(C)c2)cc1	16.4µM*	-28.6%	/	?	/	/
SMILES	TDP1 cell noCPT	12-LOX inh	IL-1B inflam inh	DT40 TDP1 CPT	HT1080NT lethal	HT1080 IDH1KD tx
CNc1nc2c(s1)C(c1ccc(F)c(F)c1)CC(=O)N2 (stereo unspecified)	/	-24.6%	/	/	/	/
CC1(C(=O)Nc2cnc3ccccc3c2)CCN1CCc1ccccc1 (stereo unspecified)	18.4µM*	1.3%	-26.9	?	?	-25.0%
CCNC(=O)NC(=O)C(C)OC(=O)Cc1c[nH]c2ccccc12 (stereo unspecified)	/	-16.0%	/	/	/	/
CC[C@@H](C)[C@H](CNC)NC[C@@H](Cc1cccc2ccccc12)NCCc1cccc(C(F)(F)F)c1	?	?	-24.0	23.1µM*	?	?
O=C(c1ccccc1F)N1CCN(c2ccccc2F)CC1	-28.2%	0.0%	-12.7	-11.5%	18.5%	11.8%
O=C(Cn1nc(N2CCCCC2)c2ccccc2c1=O)Nc1ccc2c(c1)OCCO2	/	1.6%	/	/	/	/
N#CC(C(=O)NCc1ccccc1)=C1CCCCC1	/	-24.9%	/	/	/	/
COc1ccc(CCNC(=S)Nc2cc(C)ccc2C)cc1	?	?	-8.2	?	-5.4%	-4.1%
CCCCC(=O)NC(c1ccc(C(C)C)cc1)c1ccc2cccnc2c1O (stereo unspecified)	3.26µM*	-10.4%	120.0	5.8µM*	?	?
O=C(CCN1CCCC1)c1cccs1	1.46µM*	0.0%	-13.3	0.731µM*	-3.6%	1.3%
NC(=O)CC(NC(=O)c1ccccc1)c1ccc(NC2CCC2)c([N+](=O)[O-])c1 (stereo unspecified)	?	-28.1%	-9.1	?	4.2%	2.3%
CN1C(=O)/C(=N/OC(=O)c2ccccc2)c2ccccc21	11.6µM*	-0.1%	0.0	7.31µM*	0.9%	-2.1%
Cc1ccc(Cc2c(-c3cccc(Br)c3)nc3c(Cl)cc(C(F)(F)F)cn23)cc1	16.4µM*	-15.6%	27.6	0.6%	4.5%	-7.1%
Cc1cc2nc(-c3ccc(Cl)cc3)c(CC(C)(C)C)n2c(C)c1Br	?	?	10.1	14.6µM*	-23.1%	-25.8%
Cc1cccc(N(CC(=O)N[C@H]2CC[C@H]2NC2CCCC2)S(C)(=O)=O)c1	/	0.7%	/	/	/	/
